# Tests used:
# [1] = biological target: Platelet-derived growth factor receptor alpha (Homo sapiens) (UniProt P16234); settings: at 1 µM
# [2] = biological target: Platelet-derived growth factor receptor alpha (Homo sapiens) (UniProt P16234); settings: at 10 µM
# [3] = biological target: Platelet-derived growth factor receptor beta (Homo sapiens) (UniProt P09619); settings: at 1 µM
# [4] = biological target: Platelet-derived growth factor receptor beta (Homo sapiens) (UniProt P09619); settings: at 10 µM
# [5] = biological target: T1, 3-phosphoinositide-dependent protein kinase 1 (Homo sapiens) (UniProt O15530); settings: at 1 µM
# T1 sequence (whole entry): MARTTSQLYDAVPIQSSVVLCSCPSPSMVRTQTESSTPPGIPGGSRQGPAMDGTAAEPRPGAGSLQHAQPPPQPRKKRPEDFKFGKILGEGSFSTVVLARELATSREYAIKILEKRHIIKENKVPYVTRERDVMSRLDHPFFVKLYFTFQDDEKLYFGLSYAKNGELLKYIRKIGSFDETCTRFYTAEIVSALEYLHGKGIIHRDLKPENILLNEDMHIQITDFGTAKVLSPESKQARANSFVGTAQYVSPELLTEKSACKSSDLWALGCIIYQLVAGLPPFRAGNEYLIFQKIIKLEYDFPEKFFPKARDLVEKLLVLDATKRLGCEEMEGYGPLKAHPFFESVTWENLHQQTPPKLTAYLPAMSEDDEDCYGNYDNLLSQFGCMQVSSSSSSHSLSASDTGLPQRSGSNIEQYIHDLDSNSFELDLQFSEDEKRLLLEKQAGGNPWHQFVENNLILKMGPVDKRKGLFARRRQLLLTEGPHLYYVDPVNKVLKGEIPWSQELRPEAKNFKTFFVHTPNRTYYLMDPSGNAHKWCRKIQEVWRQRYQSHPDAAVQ
# [6] = biological target: T1, 3-phosphoinositide-dependent protein kinase 1 (Homo sapiens); settings: at 10 µM
# [7] = biological target: cAMP-dependent protein kinase catalytic subunit alpha (Homo sapiens) (UniProt P17612); settings: at 1 µM
# [8] = biological target: cAMP-dependent protein kinase catalytic subunit alpha (Homo sapiens) (UniProt P17612); settings: at 10 µM
# [9] = biological target: RAC-gamma serine/threonine-protein kinase (Homo sapiens) (UniProt Q9Y243); settings: at 1 µM
# Chain of RAC-gamma serine/threonine-protein kinase (Homo sapiens) (Q9Y243 whole entry): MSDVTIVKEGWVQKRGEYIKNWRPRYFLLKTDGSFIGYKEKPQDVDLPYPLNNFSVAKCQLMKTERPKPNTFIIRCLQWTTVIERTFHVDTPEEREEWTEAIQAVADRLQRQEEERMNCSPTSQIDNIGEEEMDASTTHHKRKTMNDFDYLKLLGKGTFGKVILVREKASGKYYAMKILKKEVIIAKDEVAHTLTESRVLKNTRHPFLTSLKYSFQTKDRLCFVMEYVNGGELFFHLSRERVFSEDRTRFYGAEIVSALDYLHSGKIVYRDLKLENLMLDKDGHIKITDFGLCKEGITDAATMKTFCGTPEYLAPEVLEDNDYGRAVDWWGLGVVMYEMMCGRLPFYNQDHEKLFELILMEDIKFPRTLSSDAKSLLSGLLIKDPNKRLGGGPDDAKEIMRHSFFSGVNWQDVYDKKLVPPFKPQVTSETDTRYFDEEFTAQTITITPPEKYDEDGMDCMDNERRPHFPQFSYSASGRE
# [10] = biological target: RAC-gamma serine/threonine-protein kinase (Homo sapiens) (UniProt Q9Y243); settings: at 10 µM
# [11] = biological target: Protein kinase C alpha type (Homo sapiens) (UniProt P17252); settings: at 1 µM
# [12] = biological target: Protein kinase C alpha type (Homo sapiens) (UniProt P17252); settings: at 10 µM
# [13] = biological target: Protein kinase C beta type (Homo sapiens) (UniProt P05771); settings: at 1 µM
# Chain of Protein kinase C beta type (Homo sapiens) (P05771 2-671 limits assumed): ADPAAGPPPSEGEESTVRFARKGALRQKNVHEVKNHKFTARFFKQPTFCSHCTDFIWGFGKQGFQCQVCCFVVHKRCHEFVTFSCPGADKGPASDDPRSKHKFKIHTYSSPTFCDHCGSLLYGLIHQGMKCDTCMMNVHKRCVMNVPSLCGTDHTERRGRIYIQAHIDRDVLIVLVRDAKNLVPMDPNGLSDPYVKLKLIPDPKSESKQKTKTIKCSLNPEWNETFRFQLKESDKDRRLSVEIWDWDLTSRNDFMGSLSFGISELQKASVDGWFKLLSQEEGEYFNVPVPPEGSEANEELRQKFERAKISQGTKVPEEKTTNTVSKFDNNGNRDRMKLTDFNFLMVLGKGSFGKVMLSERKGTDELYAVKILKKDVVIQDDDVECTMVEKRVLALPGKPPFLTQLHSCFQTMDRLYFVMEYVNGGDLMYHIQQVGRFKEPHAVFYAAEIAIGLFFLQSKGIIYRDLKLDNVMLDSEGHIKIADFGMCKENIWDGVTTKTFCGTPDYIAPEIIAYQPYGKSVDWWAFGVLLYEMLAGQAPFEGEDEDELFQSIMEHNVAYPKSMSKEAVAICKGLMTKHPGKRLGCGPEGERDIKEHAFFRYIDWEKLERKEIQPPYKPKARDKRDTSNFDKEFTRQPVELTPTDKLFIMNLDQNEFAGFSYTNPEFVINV
# [14] = biological target: Protein kinase C beta type (Homo sapiens) (UniProt P05771); settings: at 10 µM
# [15] = biological target: Protein kinase C beta type (Homo sapiens) (UniProt P05771); settings: at 1 µM; remark: listed apart in the source
# [16] = biological target: Protein kinase C beta type (Homo sapiens) (UniProt P05771); settings: at 10 µM; remark: listed apart in the source
# [17] = biological target: Protein kinase C gamma type (Homo sapiens) (UniProt P05129); settings: at 1 µM
# [18] = biological target: Protein kinase C gamma type (Homo sapiens) (UniProt P05129); settings: at 10 µM
# [19] = biological target: Protein kinase C delta type (Homo sapiens) (UniProt Q05655); settings: at 1 µM
# Chain of Protein kinase C delta type (Homo sapiens) (Q05655 whole entry, looked up): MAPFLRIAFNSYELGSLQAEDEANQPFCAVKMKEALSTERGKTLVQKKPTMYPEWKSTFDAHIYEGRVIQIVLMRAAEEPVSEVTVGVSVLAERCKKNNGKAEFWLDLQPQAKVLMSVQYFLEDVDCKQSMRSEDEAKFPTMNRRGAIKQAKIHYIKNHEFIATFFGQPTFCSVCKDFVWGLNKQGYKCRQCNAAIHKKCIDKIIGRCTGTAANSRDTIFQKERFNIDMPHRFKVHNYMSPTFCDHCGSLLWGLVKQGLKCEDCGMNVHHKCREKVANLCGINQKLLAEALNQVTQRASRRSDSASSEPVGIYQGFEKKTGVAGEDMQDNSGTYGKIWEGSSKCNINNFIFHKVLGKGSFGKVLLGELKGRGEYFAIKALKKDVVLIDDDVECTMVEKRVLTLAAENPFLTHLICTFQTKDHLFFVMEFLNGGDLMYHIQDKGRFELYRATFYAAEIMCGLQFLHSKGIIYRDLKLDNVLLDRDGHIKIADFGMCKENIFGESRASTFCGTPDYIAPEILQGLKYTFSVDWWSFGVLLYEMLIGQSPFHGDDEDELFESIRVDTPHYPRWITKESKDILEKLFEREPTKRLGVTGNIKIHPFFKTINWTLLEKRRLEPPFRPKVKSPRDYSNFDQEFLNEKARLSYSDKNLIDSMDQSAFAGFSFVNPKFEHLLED
# [20] = biological target: Protein kinase C delta type (Homo sapiens) (UniProt Q05655); settings: at 10 µM
# Chain of Platelet-derived growth factor receptor alpha (Homo sapiens) (P16234 whole entry): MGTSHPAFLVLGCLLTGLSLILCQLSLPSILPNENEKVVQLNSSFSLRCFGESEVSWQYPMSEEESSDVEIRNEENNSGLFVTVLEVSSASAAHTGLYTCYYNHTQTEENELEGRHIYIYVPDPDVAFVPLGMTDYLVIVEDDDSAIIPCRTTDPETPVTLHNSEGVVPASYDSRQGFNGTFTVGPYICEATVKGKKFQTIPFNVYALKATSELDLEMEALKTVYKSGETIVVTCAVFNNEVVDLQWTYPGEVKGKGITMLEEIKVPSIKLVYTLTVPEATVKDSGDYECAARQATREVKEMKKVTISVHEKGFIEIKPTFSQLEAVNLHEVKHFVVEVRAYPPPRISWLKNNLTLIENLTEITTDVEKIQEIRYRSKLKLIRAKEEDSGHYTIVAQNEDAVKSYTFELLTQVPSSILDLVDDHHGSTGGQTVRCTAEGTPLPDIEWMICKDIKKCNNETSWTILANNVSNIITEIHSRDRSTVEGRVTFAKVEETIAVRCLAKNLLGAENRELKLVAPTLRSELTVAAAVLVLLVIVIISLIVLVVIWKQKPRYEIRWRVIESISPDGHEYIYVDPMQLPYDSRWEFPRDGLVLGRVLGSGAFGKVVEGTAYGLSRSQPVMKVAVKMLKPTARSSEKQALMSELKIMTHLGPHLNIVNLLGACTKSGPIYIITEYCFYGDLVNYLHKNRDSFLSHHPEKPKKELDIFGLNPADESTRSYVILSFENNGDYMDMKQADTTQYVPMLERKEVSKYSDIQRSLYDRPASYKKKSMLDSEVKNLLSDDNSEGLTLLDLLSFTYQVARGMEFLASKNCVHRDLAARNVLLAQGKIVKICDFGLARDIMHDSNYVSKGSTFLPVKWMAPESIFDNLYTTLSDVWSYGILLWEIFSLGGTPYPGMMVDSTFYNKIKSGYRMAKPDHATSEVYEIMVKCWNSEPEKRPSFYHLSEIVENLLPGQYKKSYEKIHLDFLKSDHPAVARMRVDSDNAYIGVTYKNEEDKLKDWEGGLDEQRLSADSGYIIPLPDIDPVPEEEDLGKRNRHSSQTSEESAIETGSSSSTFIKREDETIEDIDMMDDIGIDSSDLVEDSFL
# Chain of Platelet-derived growth factor receptor beta (Homo sapiens) (P09619 whole entry): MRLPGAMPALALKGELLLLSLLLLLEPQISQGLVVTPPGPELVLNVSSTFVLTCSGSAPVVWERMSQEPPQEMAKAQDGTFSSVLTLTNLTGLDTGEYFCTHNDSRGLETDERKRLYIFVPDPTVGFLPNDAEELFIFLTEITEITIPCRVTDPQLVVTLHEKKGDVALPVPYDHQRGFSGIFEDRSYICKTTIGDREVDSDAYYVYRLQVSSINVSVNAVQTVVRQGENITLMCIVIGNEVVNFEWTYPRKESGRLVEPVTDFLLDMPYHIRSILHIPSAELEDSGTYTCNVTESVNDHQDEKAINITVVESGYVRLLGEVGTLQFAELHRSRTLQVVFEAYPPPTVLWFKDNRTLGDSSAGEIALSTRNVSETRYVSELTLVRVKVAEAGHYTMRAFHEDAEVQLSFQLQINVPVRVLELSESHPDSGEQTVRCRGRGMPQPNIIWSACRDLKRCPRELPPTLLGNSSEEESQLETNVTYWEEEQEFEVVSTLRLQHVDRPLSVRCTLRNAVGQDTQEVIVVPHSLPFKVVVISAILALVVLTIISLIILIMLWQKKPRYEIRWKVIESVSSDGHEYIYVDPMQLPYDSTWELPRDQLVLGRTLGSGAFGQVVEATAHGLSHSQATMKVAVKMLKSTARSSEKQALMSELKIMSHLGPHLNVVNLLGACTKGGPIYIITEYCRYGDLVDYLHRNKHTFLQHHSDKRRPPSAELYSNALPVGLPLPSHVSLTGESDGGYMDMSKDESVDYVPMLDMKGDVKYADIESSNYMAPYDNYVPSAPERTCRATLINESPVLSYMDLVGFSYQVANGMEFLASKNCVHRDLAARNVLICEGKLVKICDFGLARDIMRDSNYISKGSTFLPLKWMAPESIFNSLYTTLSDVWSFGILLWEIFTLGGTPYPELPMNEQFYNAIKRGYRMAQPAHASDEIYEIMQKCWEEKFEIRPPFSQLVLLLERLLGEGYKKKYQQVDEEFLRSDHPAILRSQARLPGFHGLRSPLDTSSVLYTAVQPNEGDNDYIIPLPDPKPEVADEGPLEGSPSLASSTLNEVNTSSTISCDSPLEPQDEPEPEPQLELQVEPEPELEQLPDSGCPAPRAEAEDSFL
SMILES,residual activity [1],residual activity [2],residual activity [3],residual activity [4],residual activity [5],residual activity [6],residual activity [7],residual activity [8],residual activity [9],residual activity [10],residual activity [11],residual activity [12],residual activity [13],residual activity [14],residual activity [15],residual activity [16],residual activity [17],residual activity [18],residual activity [19],residual activity [20]
O=C1NC(=O)c2cc(Nc3ccc(F)cc3)c(Nc3ccc(F)cc3)cc21,115%,107%,109%,95%,106%,110%,100%,82%,98%,65%,104%,101%,107%,86%,93%,103%,111%,98%,97%,105%
CC(C)n1cnc2/c(=N/c3cccc(Cl)c3)nc(NCCO)[nH]c21,105%,107%,108%,113%,96%,81%,96%,89%,95%,76%,101%,63%,104%,89%,101%,100%,99%,70%,96%,82%
Oc1c2ccccc2c2c3c(cccc13)N=N2,108%,86%,99%,96%,72%,19%,89%,73%,89%,66%,98%,73%,102%,104%,108%,102%,73%,30%,99%,71%
O=c1c2ccccc2[nH]c(=S)n1CCN1CCC(=C(c2ccc(F)cc2)c2ccc(F)cc2)CC1,105%,97%,106%,85%,116%,111%,92%,114%,93%,40%,108%,105%,109%,109%,101%,104%,116%,117%,101%,97%
CC[n+]1c(/C=C/N(C)c2ccccc2)n(-c2ccccc2)c2ccc(-c3nc4ccccc4s3)cc21,117%,94%,103%,125%,121%,149%,110%,146%,105%,65%,112%,103%,103%,97%,96%,92%,115%,110%,100%,102%
CC(C)n1cnc2c(NCc3ccccc3)nc(NCCCO)nc21,105%,107%,98%,94%,107%,104%,98%,99%,104%,90%,99%,102%,106%,105%,105%,104%,92%,104%,94%,98%
Cc1nc2cc3nc(-c4cccs4)cnc3cc2n1C,78%,15%,97%,46%,109%,109%,104%,106%,112%,102%,111%,96%,107%,105%,99%,99%,110%,104%,98%,106%
C[C@@H](N)[C@H]1CC[C@H](C(=O)Nc2ccncc2)CC1,99%,102%,107%,106%,95%,83%,96%,80%,104%,93%,94%,84%,101%,87%,81%,34%,97%,96%,48%,12%
CC(=O)O/N=C1\C(=C2\C(=O)Nc3cc(Br)ccc32)Nc2ccccc21,102%,79%,86%,52%,91%,67%,86%,93%,98%,79%,105%,101%,122%,122%,105%,94%,97%,109%,98%,108%
Oc1n[nH]c2nnc(-c3c(-c4ccccc4)nn4ccccc34)cc12,103%,110%,103%,110%,85%,70%,86%,101%,96%,84%,102%,92%,94%,98%,103%,97%,96%,103%,99%,95%
CCN(CC)CCCCN1c2ccccc2Oc2ccc(Cl)cc21,126%,104%,119%,108%,131%,138%,95%,147%,126%,113%,112%,107%,105%,98%,103%,95%,117%,108%,107%,111%
NC(=O)c1ccc2[nH]c(-c3ccc(Oc4ccc(Cl)cc4)cc3)nc2c1,115%,121%,107%,128%,105%,107%,106%,129%,106%,103%,99%,90%,111%,93%,95%,100%,90%,108%,104%,107%
CO[C@H]1[C@@H](OC)C[C@H](C)[C@@H](OC)C2=CC(=O)C=C(NC(=O)/C(C)=C/C=C/[C@H](OC)[C@@H](OC(N)=O)/C(C)=C/[C@@H]1C)C2=O,114%,107%,108%,80%,112%,96%,79%,70%,94%,75%,110%,107%,106%,121%,92%,97%,111%,99%,107%,107%
CNc1cc2c(Nc3cccc(Br)c3)ncnc2cn1,122%,107%,109%,113%,100%,64%,102%,98%,104%,93%,106%,95%,118%,105%,104%,103%,109%,94%,104%,105%
Cn1cnc2cc3c(Nc4cccc(Br)c4)ncnc3cc21,108%,79%,103%,81%,106%,92%,99%,75%,101%,96%,101%,98%,109%,85%,100%,95%,103%,99%,97%,100%
O=C1Nc2cc(Br)ccc2/C1=C1/Nc2ccccc2/C1=N\O,30%,6%,36%,11%,42%,37%,89%,97%,83%,83%,98%,104%,100%,101%,102%,95%,101%,107%,112%,118%
CCC(=O)Nc1ccc2ncnc(Nc3cccc(Br)c3)c2c1,117%,91%,96%,92%,111%,107%,88%,102%,102%,99%,100%,91%,117%,99%,108%,104%,109%,100%,101%,113%
COc1ccc(CNc2nc(N(CCO)CCO)nc3c2ncn3C(C)C)cc1,101%,102%,93%,100%,100%,100%,93%,85%,72%,69%,34%,13%,87%,86%,87%,79%,97%,86%,60%,27%
COc1ccc(C(=O)Nc2sc3c(c2C(N)=O)CCCC3)cc1OC,87%,86%,89%,97%,95%,96%,97%,95%,102%,87%,106%,100%,109%,94%,111%,101%,117%,104%,101%,104%
O=C1NC(=O)/C(=C\c2ccc3nccnc3c2)S1,116%,109%,97%,106%,111%,98%,71%,70%,98%,85%,108%,88%,124%,121%,101%,100%,109%,83%,99%,81%
CO[C@H]1C[C@@H]2CC[C@@H](C)[C@@](O)(O2)C(=O)C(=O)N2CCCC[C@H]2C(=O)O[C@H]([C@H](C)C[C@@H]2CC[C@@H](O)[C@H](OC)C2)CC(=O)[C@H](C)/C=C(\C)[C@@H](O)[C@@H](OC)C(=O)[C@H](C)C[C@H](C)/C=C/C=C/C=C/1C,111%,102%,116%,114%,117%,126%,112%,141%,103%,98%,99%,99%,107%,106%,105%,103%,105%,98%,98%,99%
Cc1ccc(NC2=CC(=O)c3sc(C)nc3C2=O)cc1,104%,112%,93%,92%,99%,102%,102%,106%,91%,89%,106%,105%,98%,88%,112%,101%,102%,108%,103%,102%
COc1cccc(-c2cc(=O)c3ccccc3o2)c1N,107%,110%,114%,108%,114%,99%,96%,95%,100%,95%,113%,104%,106%,105%,121%,108%,107%,119%,113%,113%
O=Nc1c(-c2c(O)[nH]c3ccccc23)[nH]c2ccccc12,87%,37%,84%,26%,53%,9%,90%,54%,95%,64%,93%,86%,93%,94%,95%,102%,92%,73%,85%,80%
Ic1cccc(CSc2nnc(-c3ccncc3)o2)c1,104%,97%,99%,97%,56%,44%,99%,79%,92%,74%,96%,95%,107%,102%,95%,92%,97%,104%,100%,101%
CC#CC(=O)Nc1cc2c(Nc3ccc(F)c(Cl)c3)ncnc2cn1,113%,42%,105%,86%,102%,100%,99%,77%,93%,91%,103%,96%,113%,103%,101%,101%,109%,105%,94%,102%

# Reference: ChEMBL document CHEMBL2218924, “A broad activity screen in support of a chemogenomic map for kinase signalling research and drug discovery” (Biochem J, 2013)
